Rows were chosen to be rich in hits. Some 6% of all compounds tested hit in one or more screens of this group.
D1 potentiator: Potentiators of Human D1 Dopamine Receptor: qHTS; HEK293 TREx D1 cells, calcium flux, dopamine EC20 potentiation; potentiation, % at 10 µM; actives 0.036% (n = 360,000); in the data active means potentiation above about 30%; further: 0% is about no effect
Target sequence (P21728 whole entry, looked up): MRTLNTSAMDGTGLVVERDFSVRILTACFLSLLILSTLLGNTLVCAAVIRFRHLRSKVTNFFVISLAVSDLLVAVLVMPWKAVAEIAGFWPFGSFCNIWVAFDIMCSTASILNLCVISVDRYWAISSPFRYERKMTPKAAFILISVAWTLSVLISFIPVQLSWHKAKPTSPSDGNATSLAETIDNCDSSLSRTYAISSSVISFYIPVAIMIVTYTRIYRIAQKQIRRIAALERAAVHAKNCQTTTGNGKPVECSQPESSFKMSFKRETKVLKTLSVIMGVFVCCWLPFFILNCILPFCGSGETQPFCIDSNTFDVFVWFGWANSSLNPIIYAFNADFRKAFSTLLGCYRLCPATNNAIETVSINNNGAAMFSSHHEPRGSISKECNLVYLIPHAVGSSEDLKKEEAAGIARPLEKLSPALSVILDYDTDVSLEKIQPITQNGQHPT
D3 ag: qHTS of D3 Dopamine Receptor Agonist: qHTS. actives 0.58% (n = 410,000). AID 652048, 2013. max activation, %. D3R DiscoveRx beta-arrestin cells, luminescence, 90 min; in the data active means max activation above about 30%; further: 0% is about no effect
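Agonist mode: compounds and dopamine controls were applied to plated cells for 90 min at 37 degrees C after an overnight attachment at 1500 cells/well. Luminescent read-out followed 30 - 60 minutes at room temperature with DiscoveRx detection reagent.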
DRD3 antagonist: qHTS of D3 Dopamine Receptor Antagonist: qHTS | max response, negative = inhibition, % | D3R cells, DiscoveRx beta-arrestin luminescence, antagonist mode; active compounds read low | D(3) dopamine receptor (Homo sapiens), P35462 | actives 2.5% (n = 360,000); in the data active means max response below about -50%; further: on the % scale 0 is the no-effect control and ±100 the full control effect
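Cells plated overnight at 1500 cells/well, then exposed to library compounds with dopamine controls for 90 minutes at 37 degrees C. DiscoveRx reagent added for 30–60 minutes at room temperature; luminescence read, quantitative HTS format.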
D1 antag: Antagonist of Human D 1 Dopamine Receptor: qHTS | activity change, negative = inhibition, % at 10 µM | actives 3.2% (n = 360,000) | HEK293 TREx D1 cells, calcium flux, dopamine EC80; active compounds read low | D(1A) dopamine receptor (Homo sapiens), P21728; in the data active means activity change below about -30%; further: on the % scale 0 is the no-effect control and ±100 the full control effect
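Compound effects on dopamine-evoked calcium signalling were measured in tetracycline-induced HEK293 Trex D1 cells. Dopamine at EC80 followed a 180 s compound pre-read, and fluorescence was tracked kinetically for 180 s more.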
D1 ag: Allosteric Agonists of the Human D1 Dopamine Receptor: qHTS; D(1A) dopamine receptor (Homo sapiens), P21728; HEK293 T-REx D1 cells, calcium flux, agonist mode; activation, % at 2 µM; actives 1% (n = 360,000); in the data active means activation above about 30%; further: 0% is about no effect
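Agonism was scored from calcium flux recorded over 180 s (1 read/s) after pintool compound addition, following a 10-cycle baseline. Cells were inducible force-coupled HEK293 TREx D1, plated overnight at 30 C and loaded with no-wash calcium dye.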
Starred values were filed as active, the others as inactive; x = no result shown.

SMILES	D1 potentiator	D3 ag	DRD3 antagonist	D1 antag	D1 ag
CSc1sccc1/C=N/O	-5	14	-55*	5	0
CC(C)(C)CNC(CO)C12CC3CC(CC(C3)C1)C2 (centres undefined)	4	-3	-54*	4	4
CC(C)N1CC=C2C(C#N)=C(N)C(C#N)(C#N)[C@H](c3ccoc3)[C@H]2C1	-1	x	x	3	13
Cc1ccc(-n2ncc3c(NCCC4=CCCCC4)ncnc32)cc1C	-1	-3	x	-24	-3
O=C(COc1ccccc1F)NC1CCN(Cc2ccccc2)CC1	-5	-45	-65*	3	2
COc1ccccc1NC(=O)/C(=C\c1cccnc1)NC(=O)c1ccc(C)cc1	3	-18	-3	-32*	2
COc1ccccc1N1CCN(C(c2cc3ccc(C)cc3[nH]c2=O)c2nnnn2C2CCCC2)CC1 (centres undefined)	-4	-9	-70*	10	1
CCc1ccc(C(=O)Cn2ncc(Cl)c(Cl)c2=O)cc1	-3	-15	-8	-31*	0
CCCOC(=O)c1ccc(NC(=O)/C=C/c2cccs2)cc1	-2	-11	-8	-43*	8
COc1ccc(-c2nc(S(=O)(=O)c3ccc(C)cc3)c(NCc3ccccc3)o2)cc1	0	-15	x	3	2
O/N=C/c1cc2ccccc2n1Cc1ccccc1F	-2	-5	-53*	22	-1
COc1ccc(/C=C\c2onc(C)c2S(=O)(=O)N2CCC(C(=O)Nc3cccc(Cl)c3)CC2)cc1	0	62*	x	-27	3
CCOC(=O)NC(NC(=S)Nc1ccccc1OC)C(Cl)(Cl)Cl (centres undefined)	-4	-7	-26	-3	2
Cc1ccc(OCCCNCCO)c(Br)c1	-7	-2	-60*	-2	9
CCN(CC(=O)Nc1c(F)cccc1F)C(=O)Cc1ccc2c(c1)OCCO2	-2	-7	-16	-25	0
Cc1ccc(S(=O)(=O)CCC(=O)OCC(=O)c2c[nH]c3ccccc23)cc1	-2	33*	-13	1	0
COc1ccccc1OCC(=O)N(Cc1cccs1)C1CCS(=O)(=O)C1 (centres undefined)	0	10	x	-42*	-1
CN1CCCc2cc3c(C(F)(F)F)cc(=O)oc3nc21	-1	2	6	2	53*
CCC(C)Nc1nc2c(c(=O)n(C)c(=O)n2C)n1Cc1ccc(F)cc1 (centres undefined)	-21	-9	21	-85*	-1
Clc1ccc(-n2ncc3c(NCc4ccco4)ncnc32)cc1	-3	-4	-1	-44*	1
CC(=O)c1ccc(N2CCN(C(=O)Nc3ccc(F)cc3)CC2)cc1	-5	x	x	-11	14
CSc1nc(Nc2ccc(C)cc2C)cc(-c2ccccc2)n1	2	33*	x	2	0
Cc1ccccc1Nc1sc(C(=O)c2ccc3c(c2)OCO3)c(N)c1S(=O)(=O)c1ccccc1	2	-9	x	0	6
Cc1cccc(-n2cnc3cc(C(=O)NC4CCCCCC4)ccc32)c1	0	-21	x	0	0
Cc1ccc2nc(Nc3nc(-c4ccccc4)cc(=O)[nH]3)nc(C)c2c1	-6	2	-2	21	1
SMILES	D1 potentiator	D3 ag	DRD3 antagonist	D1 antag	D1 ag
CC(C)(C)C(=O)Nc1ccc(Sc2ccc([N+](=O)[O-])cc2)cc1	-10	-10	5	-34*	7
COc1cccc(-c2cc(C(F)(F)F)n3ncc(C(=O)OC(C)C)c3n2)c1	-4	9	x	3	2
Oc1ccc(Nc2nc(-c3ccc(O)cc3)cs2)cc1	-9	-4	3	-32*	41*
CCN1CCN(c2sc(S(=O)(=O)CC)nc2S(=O)(=O)c2ccc(C)cc2)CC1	x	-8	-80*	x	x
O=C(COc1ccc(S(=O)(=O)Nc2ccc(Cl)cc2)cc1)N1CCOCC1	-4	19	4	-13	31*
CC1CC(C)CN(C(=S)Nc2ccc(OC(F)F)cc2)C1 (centres undefined)	-3	-4	19	-17	5
CC(C)(C)OC(=O)Cc1nnc(-c2nc3ccccc3[nH]2)s1	24	x	x	2	7
CC(=O)N1CCc2cc(S(=O)(=O)NC(Cc3ccccc3)C(=O)NCc3ccccc3)ccc21 (centres undefined)	-1	-6	x	13	4
O=C(CCC1CCN(Cc2ccccc2)CC1)c1ccc2c(c1)NCCCC2	x	-24	x	x	x
Cc1ccccc1C(C(=O)NCc1ccco1)N(CC1CCCO1)C(=O)Cn1nnc2ccccc21 (centres undefined)	1	1	0	-14	0
COc1ccccc1CNc1ccc(-c2nc(-c3ccncc3)no2)cc1[N+](=O)[O-]	-1	-17	x	15	7
CN(C)c1ccc(CNC(=O)C2CCCN(S(=O)(=O)c3ccc4c(ccn4C)c3)C2)cc1 (centres undefined)	1	4	x	-11	3
CCC(=O)Nc1cccc(NC(=O)c2ccc(C)c([N+](=O)[O-])c2)c1	-6	-1	15	-14	1
O=c1[nH][nH]c(C(F)(F)F)c1C=NCc1cccc(Cl)c1	-1	-4	-88*	x	-2
CN1CCN(C(=O)c2cc3nc(-c4ccc(F)cc4)cc(C(F)(F)F)n3n2)CC1	-8	1	-52*	-3	2
Cc1ccc(S(=O)(=O)c2cn(C)c3cc(N4CCOCC4)c(F)cc3c2=O)cc1	-1	3	3	4	2
COc1ccc(S(=O)(=O)NCC2CCCN(Cc3ccccc3C)C2)cc1 (centres undefined)	-4	-19	-14	-30*	3
c1ccc2c(c1)CCN(CCCNc1nc3ccccc3n3cnnc13)C2	-4	-20	-109*	-2	1
COC(=O)c1ccc(CN=C(NS(=O)(=O)c2ccccc2)c2ccccc2)cc1	x	2	5	x	x
Cc1nn(C2CCS(=O)(=O)C2)c2nc(C3CC3)cc(C(=O)Nc3cccc(C#N)c3)c12 (centres undefined)	-6	-21	-21	-36*	6
Cc1ccccc1C(=O)Nc1nc(-c2ccc(Br)cc2)ns1	1	-20	x	-16	7
O=C(CN1CCN(Cc2ccccc2F)C1=O)NC1CCCC1	-2	-11	-13	-30*	11
CCOC(=O)C1=C(O)/C(=C\c2ccc(OC)c(OC)c2)N=C1C	-7	-1	-15	6	0

From PubChem BioAssay
